Results from PubChem BioAssay (NCATS).
Inconclusive results are not listed. Activity calls are given as the source filed them. The call rests on the fitted dose curve; in most records, active means well fitted curve in the direction sought with a large enough effect; inconclusive means small, poorly fitted or top-dose-only effect, or another doubt; inactive means no such curve, though single readings can be large; an effect the other way counts as inactive or inconclusive.

Assay: qHTS of pediatric cancer cell lines to identify multiple opportunities for drug repurposing: Confirmatory screen for NB1643 cells (AID 1347109); further: nearly all actives have a fitted effect of over 45% in size
Settings: NB1643 neuroblastoma cell viability; series mostly up to 45.9 µM
How it was run: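 Cells (500-1,000/well) in growth media were settled 5 h at 37 degrees C, then given compounds for 48 h. Viability was read as CellTiter-Glo luminescence. Primary runs used MIPE at 11 points (0.78 nM-46 µM) and NPC at 8 points (0.59 nM-46 µM); follow-ups used 11 points.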
Potency means the concentration at half of the fitted maximal effect.

SMILES | Potency
CN1CC[C@@H](c2c(O)cc(O)c3c(=O)cc(-c4ccccc4Cl)oc23)[C@@H](O)C1 | 0.261 µM (active)
COCCn1c2c([n+](Cc3cnccn3)c1C)C(=O)c1ccccc1C2=O | 0.208 µM (active)
COc1cccc2c(NCc3ccccc3)nc(-n3c(N)nc4ccccc43)nc12 | 7.37 µM (active)
COC(=O)[C@]12CCC(C)(C)C[C@@H]1[C@@H]1C(=O)C=C3[C@@]4(C)C=C(C#N)C(=O)C(C)(C)[C@@H]4CC[C@@]3(C)[C@]1(C)CC2 | 3.29 µM (active)
COc1cc2c(Oc3ccc(-c4cnc(Nc5ccc(F)cc5)n(C)c4=O)cc3F)ccnc2cc1OCCCN1CCOCC1 | 11.7 µM (active)
Cc1ccc(NC(=O)C2(c3ccc4c(c3)OC(F)(F)O4)CC2)nc1-c1cccc(C(=O)O)c1 | inactive
CN1CCN(Cc2ccc(NC(=O)Nc3ccc(Oc4cc(NC(=O)C5CC5)ncn4)cc3)cc2C(F)(F)F)CC1 | 1.85 µM (active)
Cc1[nH]nc2ccc(-c3cncc(OC[C@@H](N)Cc4ccccc4)c3)cc12 | 1.17 µM (active)
C[C@@]12O[C@@H](C[C@]1(O)CO)n1c3ccccc3c3c4c(c5c6ccccc6n2c5c31)CNC4=O | 1.85 µM (active)
C=CC(=O)Nc1cc2c(Nc3ccc(F)c(Cl)c3)ncnc2cc1C#CC(C)(C)N1CCN(C)CC1 | 5.37 µM (active)
Nc1ncnc2c1c(-c1cnc3[nH]ccc3c1)nn2C1CCCC1 | 8.27 µM (active)
Cc1cc(Nc2cc(N3CCN(C)CC3)nc(Sc3ccc(NC(=O)C4CC4)cc3)n2)n[nH]1 | 4.14 µM (active)

Assay: qHTS of pediatric cancer cell lines to identify multiple opportunities for drug repurposing: Confirmatory screen for A673 cells (AID 1347110);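 further: cells exposed to compound for 48 h before the viability read; nearly all actives have a fitted effect of over 65% in size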
Settings: A673 Ewing sarcoma cell viability; series mostly up to 45.9 µM
How it was run: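 Forty-eight-hour viability assay. Follow-up compounds ran at 11-point dilutions; positive control bortezomib at 2.3 uM final, neutral control DMSO.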

SMILES | Potency
CN1CC[C@@H](c2c(O)cc(O)c3c(=O)cc(-c4ccccc4Cl)oc23)[C@@H](O)C1 | 0.522 µM (active)
COCCn1c2c([n+](Cc3cnccn3)c1C)C(=O)c1ccccc1C2=O | 0.0165 µM (active)
COc1cccc2c(NCc3ccccc3)nc(-n3c(N)nc4ccccc43)nc12 | 7.37 µM (active)
COC(=O)[C@]12CCC(C)(C)C[C@@H]1[C@@H]1C(=O)C=C3[C@@]4(C)C=C(C#N)C(=O)C(C)(C)[C@@H]4CC[C@@]3(C)[C@]1(C)CC2 | 1.65 µM (active)
COc1cc2c(Oc3ccc(-c4cnc(Nc5ccc(F)cc5)n(C)c4=O)cc3F)ccnc2cc1OCCCN1CCOCC1 | 4.14 µM (active)
Cc1ccc(NC(=O)C2(c3ccc4c(c3)OC(F)(F)O4)CC2)nc1-c1cccc(C(=O)O)c1 | inactive
CN1CCN(Cc2ccc(NC(=O)Nc3ccc(Oc4cc(NC(=O)C5CC5)ncn4)cc3)cc2C(F)(F)F)CC1 | 0.131 µM (active)
Cc1[nH]nc2ccc(-c3cncc(OC[C@@H](N)Cc4ccccc4)c3)cc12 | 1.51 µM (active)
C[C@@]12O[C@@H](C[C@]1(O)CO)n1c3ccccc3c3c4c(c5c6ccccc6n2c5c31)CNC4=O | 1.04 µM (active)
C=CC(=O)Nc1cc2c(Nc3ccc(F)c(Cl)c3)ncnc2cc1C#CC(C)(C)N1CCN(C)CC1 | 4.27 µM (active)
Nc1ncnc2c1c(-c1cnc3[nH]ccc3c1)nn2C1CCCC1 | 3.69 µM (active)
Cc1cc(Nc2cc(N3CCN(C)CC3)nc(Sc3ccc(NC(=O)C4CC4)cc3)n2)n[nH]1 | 13.1 µM (active)

Assay: qHTS of pediatric cancer cell lines to identify multiple opportunities for drug repurposing: Confirmatory screen for SK-N-MC cells (AID 1347111);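 further: cells exposed to compound for 48 h before the readout; nearly all actives have a fitted effect of over 70% in size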
Settings: SK-N-MC cell viability; series mostly up to 45.9 µM
How it was run: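 Metabolically active cells were quantified by ATP-dependent luminescence (CellTiter-Glo, 15 min at room temperature) following 48 h treatment. Cells had been plated at 500-1,000 per well and settled for 5 h beforehand.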

SMILES | Potency
CN1CC[C@@H](c2c(O)cc(O)c3c(=O)cc(-c4ccccc4Cl)oc23)[C@@H](O)C1 | 0.414 µM (active)
COCCn1c2c([n+](Cc3cnccn3)c1C)C(=O)c1ccccc1C2=O | 0.0093 µM (active)
COc1cccc2c(NCc3ccccc3)nc(-n3c(N)nc4ccccc43)nc12 | 7.37 µM (active)
COC(=O)[C@]12CCC(C)(C)C[C@@H]1[C@@H]1C(=O)C=C3[C@@]4(C)C=C(C#N)C(=O)C(C)(C)[C@@H]4CC[C@@]3(C)[C@]1(C)CC2 | 3.69 µM (active)
COc1cc2c(Oc3ccc(-c4cnc(Nc5ccc(F)cc5)n(C)c4=O)cc3F)ccnc2cc1OCCCN1CCOCC1 | 2.93 µM (active)
Cc1ccc(NC(=O)C2(c3ccc4c(c3)OC(F)(F)O4)CC2)nc1-c1cccc(C(=O)O)c1 | inactive
CN1CCN(Cc2ccc(NC(=O)Nc3ccc(Oc4cc(NC(=O)C5CC5)ncn4)cc3)cc2C(F)(F)F)CC1 | 0.131 µM (active)
Cc1[nH]nc2ccc(-c3cncc(OC[C@@H](N)Cc4ccccc4)c3)cc12 | 2.33 µM (active)
C[C@@]12O[C@@H](C[C@]1(O)CO)n1c3ccccc3c3c4c(c5c6ccccc6n2c5c31)CNC4=O | 0.261 µM (active)
C=CC(=O)Nc1cc2c(Nc3ccc(F)c(Cl)c3)ncnc2cc1C#CC(C)(C)N1CCN(C)CC1 | 1.91 µM (active)
Nc1ncnc2c1c(-c1cnc3[nH]ccc3c1)nn2C1CCCC1 | 1.65 µM (active)
Cc1cc(Nc2cc(N3CCN(C)CC3)nc(Sc3ccc(NC(=O)C4CC4)cc3)n2)n[nH]1 | 0.131 µM (active)
